# A number with no mark means an inactive call. Results filed as inconclusive are left out. Entries that show only a call come without a potency. The source made the active and inactive calls. Unless noted, calls come from the whole dose curve.
# How the values were obtained:
# [1] = Validation screen for inhibitors of Lassa infection (AID 463096); note: potency is the fitted concentration of half-maximal effect
# [2] = biological target: Glucocorticoid receptor (Homo sapiens) (UniProt P04150); assay: GR-GFP Redistribution (AID 450;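 active = compounds whose dose series gives a full or clear partial fitted curve of increased nuclear translocation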; note: potency is the fitted concentration of half-maximal effect); conditions: U2OS GR-GFP nuclear translocation, laser cytometry, 2 h
# [3] = biological target: Mitogen-activated protein kinase 10 (Mus musculus) (UniProt Q61831); assay: JNK3 AlphaScreen Assay (AID 530; active = well fitted curve in either direction with a large enough effect, not every such curve was filed as active;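 note: kinase came from lysate of stimulated human HepG2 cells; signal reports phosphorylation of biotinylated GST-cJun 1-79 at Ser73 with 10 µM ATP; series mostly up to about 57 µM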)
# Procedure, shortened: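 Phosphorylation of biotinylated GST-cJun(1-79) at Ser73 is measured by AlphaScreen proximity luminescence. Enzyme is JNK3 in HepG2 lysates activated with interleukin-1beta and tumor necrosis factor alpha; ATP is 10 uM final.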
# [4] = biological target: Alpha-galactosidase (Coffea arabica) (UniProt Q42656); assay: Counterscreen for Glucocerebrosidase Inhibitors: qHTS Assay for Coffee Bean alpha-Galactosidase at pH 4.5 (AID 957; active = well fitted curve in the direction sought with a large enough effect; an effect the other way counts as inactive or inconclusive; note: series mostly up to about 77 µM)
# Procedure, shortened: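 Enzyme is added first (2 nM final), then compounds titrated from 0.7 nM to 77 uM, then 80 uM 4-methylumbelliferyl alpha-D-galactopyranoside; after 20 min at room temperature a pH 10 NaOH/glycine stop precedes fluorescence reading at 365/440 nm.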
# [5] = biological target: Alpha-galactosidase (Coffea arabica) (UniProt Q42656); assay: Counterscreen for Glucocerebrosidase Inhibitors: qHTS Assay for Coffee Bean alpha-Galactosidase at pH 5.9 (AID 998; active = well fitted curve in the direction sought with a large enough effect; an effect the other way counts as inactive or inconclusive)
# Procedure, shortened: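 In 50 mM citric acid pH 5.9 with 0.005% Tween-20, coffee bean enzyme hydrolyses 80 uM 4-MU alpha-D-galactopyranoside over 20 min at RT. Activity is normalized to controls; AC50 comes from Hill-modelled concentration-response data.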
# Alpha-galactosidase (Coffea arabica), sequence (Q42656 whole entry, looked up): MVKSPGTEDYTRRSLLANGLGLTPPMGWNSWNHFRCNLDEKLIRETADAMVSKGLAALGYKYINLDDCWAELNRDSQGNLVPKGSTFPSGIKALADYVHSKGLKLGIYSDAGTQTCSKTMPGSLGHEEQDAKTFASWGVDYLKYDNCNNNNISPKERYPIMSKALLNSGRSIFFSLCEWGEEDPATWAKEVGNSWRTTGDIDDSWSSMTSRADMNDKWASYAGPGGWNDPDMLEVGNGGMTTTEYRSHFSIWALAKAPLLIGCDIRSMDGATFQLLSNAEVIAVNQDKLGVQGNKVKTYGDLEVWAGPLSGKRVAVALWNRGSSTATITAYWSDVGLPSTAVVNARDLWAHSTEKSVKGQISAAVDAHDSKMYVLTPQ
# Glucocorticoid receptor (Homo sapiens), sequence (P04150 whole entry, looked up): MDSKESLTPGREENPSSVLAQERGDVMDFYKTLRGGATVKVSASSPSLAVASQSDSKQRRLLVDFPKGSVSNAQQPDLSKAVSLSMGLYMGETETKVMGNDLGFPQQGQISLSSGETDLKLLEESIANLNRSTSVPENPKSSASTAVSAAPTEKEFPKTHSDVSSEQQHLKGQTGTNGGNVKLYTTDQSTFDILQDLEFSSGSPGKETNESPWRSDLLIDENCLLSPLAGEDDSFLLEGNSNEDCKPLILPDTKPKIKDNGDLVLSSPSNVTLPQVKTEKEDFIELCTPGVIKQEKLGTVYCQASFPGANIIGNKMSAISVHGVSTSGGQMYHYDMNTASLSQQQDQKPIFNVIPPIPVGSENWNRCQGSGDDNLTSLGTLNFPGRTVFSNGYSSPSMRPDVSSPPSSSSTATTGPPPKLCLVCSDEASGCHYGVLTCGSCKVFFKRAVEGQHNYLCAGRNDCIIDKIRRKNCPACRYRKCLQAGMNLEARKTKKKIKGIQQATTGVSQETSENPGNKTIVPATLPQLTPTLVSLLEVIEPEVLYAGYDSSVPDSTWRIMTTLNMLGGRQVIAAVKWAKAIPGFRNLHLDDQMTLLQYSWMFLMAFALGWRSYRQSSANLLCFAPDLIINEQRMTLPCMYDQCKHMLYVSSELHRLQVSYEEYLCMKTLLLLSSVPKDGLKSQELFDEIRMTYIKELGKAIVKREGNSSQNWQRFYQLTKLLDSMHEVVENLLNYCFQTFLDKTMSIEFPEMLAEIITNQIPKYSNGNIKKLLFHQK
compound,measurement,setting,value
COc1cc2c(cc1OC)C(c1ccccc1)CN(C)CC2 (stereo not given),Potency,[1],inactive
CNC(=O)[C@H]1O[C@@H](n2cnc3c(NCc4cccc(I)c4)ncnc32)[C@H](O)[C@H]1O,Potency,[1],inactive
OC[C@H]1O[C@@H](n2cnc3c(NC4CCCC4)ncnc32)[C@H](O)[C@H]1O,Potency,[1],inactive
Nc1ncnc2c1ncn2[C@@H]1O[C@H](CO)[C@H](O)[C@H]1O,Potency,[1],inactive
COC1=C[C@H]2[C@@H]3Cc4ccc(OC)c(O)c4[C@@]2(CCN3C)CC1=O,Potency,[2],> 46 µM
same,outcome,[3],inactive
CN1C(=O)CCC1c1cccnc1 (stereo not given),Potency,[1],inactive
CC[C@H](CO)NC(=O)[C@H]1C=C2c3cccc4[nH]cc(c34)C[C@H]2N(C)C1,Potency,[2],> 46 µM
same,outcome,[3],inactive
C[C@H]1c2cccc(O)c2C(O)=C2C(=O)[C@]3(O)C(O)=C(C(N)=O)C(=O)C(N(C)C)[C@@H]3[C@@H](O)C21 (stereo not given in full),Potency,[1],inactive
COc1cc2c(cc1O)CCN[C@H]2C,Potency,[2],> 46 µM
same,outcome,[3],inactive
Nc1ncnc2c1nc(Br)n2C1O[C@H]2COP(=O)(O)O[C@@H]2C1O (stereo not given in full),Potency,[1],inactive
C/C=C1\C(=O)CC2C3CCC4=CC(=O)CC[C@]4(C)C3CC[C@]12C (stereo not given in full),Potency,[1],inactive
COc1c2c(nc3ccccc13)OC(C(C)(O)CO)C2 (stereo not given),Potency,[1],inactive
C=C(C)[C@H]1[C@H]2OC(=O)[C@@H]1[C@]1(O)C[C@H]3O[C@]34C(=O)O[C@H]2[C@]14C,Potency,[2],> 46 µM
CN(C)C1C(=O)C(C(N)=O)=C(O)[C@@]2(O)C(=O)C3=C(O)c4c(O)ccc(Cl)c4[C@@H](O)C3C[C@@H]12 (stereo not given in full),Potency,[1],inactive
CCCCC#Cc1nc(N)c2ncn([C@@H]3O[C@H](C(=O)NCC)[C@@H](O)[C@H]3O)c2n1,Potency,[1],inactive
O=[N+]([O-])c1ccc(CSc2ncnc3c2ncn3[C@@H]2O[C@H](CO)[C@H](O)[C@H]2O)cc1,Potency,[1],inactive
CC1=CC(=O)C2=C(C)C[C@H](O)[C@@H]3[C@@H](OC(=O)[C@H]3C)[C@H]12,Potency,[2],> 46 µM
same,outcome,[3],inactive
CCCC1O[C@@H]2C[C@H]3[C@@H]4CCC5=CC(=O)C=C[C@]5(C)C4[C@@H](O)C[C@]3(C)[C@]2(C(=O)CO)O1 (stereo not given in full),Potency,[1],inactive
Oc1cc2c(cc1O)[C@H]1c3ccccc3CN[C@H]1CC2,Potency,[2],> 46 µM
Nc1ccn([C@@H]2O[C@H](CO)[C@@H](O)[C@@H]2O)c(=O)n1,Potency,[1],inactive
Nc1nc2c(nc(Br)n2C2O[C@H]3COP(=O)(O)O[C@@H]3C2O)c(=O)[nH]1 (stereo not given in full),Potency,[1],inactive
NC(=S)c1ccc[n+]([C@@H]2O[C@@H](COP(=O)([O-])OP(=O)(O)OC[C@H]3O[C@@H](n4cnc5c(N)ncnc54)[C@H](OP(=O)(O)O)[C@H]3O)C(O)C2O)c1 (stereo not given in full),Potency,[1],inactive
CN1C2CC(OC(=O)C(CO)c3ccccc3)CC1C1OC12 (stereo not given),Potency,[1],inactive
Nc1ncnc2c1ncn2[C@@H]1O[C@H](C(=O)NC2CC2)[C@H](O)[C@H]1O,Potency,[1],inactive
Nc1nc(SCc2ccc([N+](=O)[O-])cc2)c2ncn([C@@H]3O[C@H](CO)[C@H](O)[C@H]3O)c2n1,Potency,[1],inactive
C[C@@H](Oc1ccc(Oc2cnc3ccc(Cl)cc3n2)cc1)C(=O)O,Potency,[1],inactive
CC#C[C@]1(O)CC[C@H]2C3CCC4=CC(=O)CCC4=C3[C@@H](c3ccc(N(C)C)cc3)C[C@@]21C (stereo not given in full),Potency,[1],inactive
COc1cc2c(cc1OC)-c1c(O)c(OC)cc3c1[C@@H](C2)N(C)CC3,Potency,[2],> 46 µM
same,outcome,[3],inactive
COc1ccc2c(c1OC)C(=O)OC2C1c2c(cc3c(c2OC)OCO3)CCN1C (stereo not given),Potency,[1],inactive
OC[C@H]1O[C@@H](n2cnc3c(N[C@H]4CC5CCC4C5)ncnc32)[C@H](O)[C@@H]1O (stereo not given in full),Potency,[1],inactive
OC[C@H]1CCCN2CCCC[C@@H]12,Potency,[2],> 46 µM
same,outcome,[3],inactive
COc1cc2c(cc1OC)-c1c(OC)c(OC)c(CO)c3c1[C@H](C2)N(C)CC3,Potency,[2],> 46 µM
same,outcome,[3],inactive
Nc1nc(Cl)nc2c1ncn2[C@@H]1O[C@H](COP(=O)(O)OP(=O)(O)OP(=O)(O)O)[C@H](O)[C@H]1O,Potency,[1],inactive
CC(=O)O[C@]1(C(C)=O)CC[C@H]2C3C=C(Cl)C4=CC(=O)[C@@H]5C[C@H]5[C@]4(C)C3CC[C@@]21C (stereo not given in full),Potency,[1],inactive
CC(O)[C@@H](O)[C@H]1CNc2nc(N)[nH]c(=O)c2N1 (stereo not given in full),Potency,[1],inactive
O=c1ccc2cc(O[C@@H]3O[C@@H](CO)[C@@H](O)[C@@H](O)[C@H]3O)c(O)cc2o1,Potency,[2],> 46 µM
same,outcome,[3],inactive
O=C(O)CC[C@H](NC(=O)c1ccccc1C(=O)O)C(=O)O,Potency,[1],inactive
C[C@H]1CC[C@@H]2[C@@H](C)C(=O)O[C@H]3O[C@@]4(C)CC[C@@H]1[C@]32OO4,Potency,[2],> 46 µM
same,outcome,[3],inactive
C[C@@]12CCC[C@](C)(C(=O)O)[C@@H]1CCc1ccc(O)cc12,Potency,[2],> 46 µM
same,outcome,[3],inactive
CC(C)(O)[C@H]1[C@H]2OC(=O)[C@@H]1[C@]1(O)C[C@H]3O[C@]34C(=O)O[C@H]2[C@]14C,Potency,[2],> 46 µM
same,outcome,[3],inactive
O=C(Cc1ccc(Cl)c(Cl)c1)OCCN1CCCC1,outcome,[4],inactive
same,outcome,[5],inactive
same,Potency,[1],inactive
CC(=O)NCCc1ccc(O)c(O)c1,outcome,[4],inactive
same,outcome,[5],inactive
same,Potency,[1],inactive
O=C(Nc1cc(C(=O)Nc2ccc(S(=O)(=O)O)cc2S(=O)(=O)O)cc(C(=O)Nc2ccc(S(=O)(=O)O)cc2S(=O)(=O)O)c1)Nc1cc(C(=O)Nc2ccc(S(=O)(=O)O)cc2S(=O)(=O)O)cc(C(=O)Nc2ccc(S(=O)(=O)O)cc2S(=O)(=O)O)c1,outcome,[4],inactive
same,outcome,[5],inactive
same,Potency,[1],inactive
NCCC(=O)NCCc1cnc[nH]1,outcome,[4],inactive
same,outcome,[5],inactive
same,Potency,[1],inactive
C[N+](C)(C)CCC(=O)c1cccc2ccccc12,outcome,[4],inactive
same,outcome,[5],inactive
same,Potency,[1],10 µM (active)
CC(C)C[C@H](N)CSSC[C@@H](N)CC(C)C,outcome,[4],inactive
same,outcome,[5],inactive
same,Potency,[1],inactive
CCCC(=O)NCCc1c2n(c3ccc(OC)cc13)Cc1ccccc1-2,outcome,[4],inactive
same,outcome,[5],inactive
same,Potency,[1],inactive
Cc1cccc(C)c1NC(=O)C[N+](C)(C)C,outcome,[4],inactive
same,outcome,[5],inactive
same,Potency,[1],inactive
COc1ccccc1CNCCCCCCNCCCCCCCCNCCCCCCNCc1ccccc1OC,outcome,[4],inactive
same,outcome,[5],inactive
same,Potency,[1],inactive
O=C(O)c1cc(=O)c2ccc(Cl)cc2[nH]1,outcome,[4],inactive
same,outcome,[5],inactive
same,Potency,[1],inactive
NCCNC(=O)c1ccc(Cl)cc1,outcome,[4],inactive
same,outcome,[5],inactive
same,Potency,[1],inactive
CCSC(N)=Nc1ccc(C(F)(F)F)cc1,outcome,[4],inactive
same,outcome,[5],inactive
same,Potency,[1],inactive
CC(N)=NCc1cccc(CN)c1,outcome,[4],inactive
same,outcome,[5],inactive
same,Potency,[1],inactive
CCCNC[C@H](O)COc1ccccc1C(=O)CCc1ccccc1,outcome,[4],inactive
same,outcome,[5],inactive
same,Potency,[1],inactive
CCCCN1CCC(COC(=O)c2cc(Cl)c(N)c3c2OCCO3)CC1,outcome,[4],inactive
same,outcome,[5],inactive
same,Potency,[1],inactive
N=C(N)SCCc1cccc(CCSC(=N)N)c1,outcome,[4],inactive
same,outcome,[5],inactive
same,Potency,[1],inactive
O=S(=O)(O)C1CCNCC1,outcome,[4],inactive
same,outcome,[5],inactive
same,Potency,[1],inactive
CN(C)CCCCSC(=N)N,outcome,[4],inactive
same,outcome,[5],inactive
same,Potency,[1],inactive
COc1ccc2c(c1)c(CC(=O)O)c(C)n2Cc1ccc(F)cc1,outcome,[4],inactive
same,outcome,[5],inactive
same,Potency,[1],inactive
N#Cc1c(-c2ccccc2)no[n+]1[O-],outcome,[4],inactive
same,Potency,[1],10 µM (active)

# Source: PubChem BioAssay (NCATS)
